Legend:
Settings in all cases: concentration: 1 μM, replicates: in singlicate; n = 1
PKMYT1 = tested on: PKMYT1
PKN1 = tested on: PKN1
PKN2 = tested on: PKN2
PLK1 = tested on: PLK1
PLK2 = tested on: PLK2
PLK3 = tested on: PLK3
PLK4 = tested on: PLK4
PRKCD = tested on: PRKCD
PRKCE = tested on: PRKCE
PRKCH = tested on: PRKCH
PRKCI = tested on: PRKCI
PRKCQ = tested on: PRKCQ
PRKD1 = tested on: PRKD1
PRKD2 = tested on: PRKD2
PRKD3 = tested on: PRKD3
PRKG1 = tested on: PRKG1
PRKG2 = tested on: PRKG2
PRKR = tested on: T1, PRKR
T1 construct: gene EIF2AK2

PRKX = tested on: PRKX
PRP4 = tested on: PRP4
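Note: KINOMEscan kinase panel screen.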

Row | SMILES | %Inh (PKMYT1) [%] | %Inh (PKN1) [%] | %Inh (PKN2) [%] | %Inh (PLK1) [%] | %Inh (PLK2) [%] | %Inh (PLK3) [%] | %Inh (PLK4) [%] | %Inh (PRKCD) [%] | %Inh (PRKCE) [%] | %Inh (PRKCH) [%] | %Inh (PRKCI) [%] | %Inh (PRKCQ) [%] | %Inh (PRKD1) [%] | %Inh (PRKD2) [%] | %Inh (PRKD3) [%] | %Inh (PRKG1) [%] | %Inh (PRKG2) [%] | %Inh (PRKR) [%] | %Inh (PRKX) [%] | %Inh (PRP4) [%]
1 | Cc1nnc(-c2ccc(C)c(-c3ccc(C(=O)Nc4ccc(NS(C)(=O)=O)cc4)cc3)c2)o1 [GW702865] | 0 | 28 | 15 | 0 | 0 | 7 | 6 | 0 | 0 | 0 | 13 | 0 | 0 | 0 | 17 | 7 | 10 | 8 | 0 | 56
2 | O=C1Cc2cc(Nc3nc(NCc4cccc(S(=O)(=O)C(F)(F)F)c4)ncc3C(F)(F)F)ccc2N1 | 17 | 0 | 0 | 0 | 5 | 1 | 4 | 17 | 23 | 0 | 0 | 4 | 16 | 0 | 26 | 0 | 1 | 0 | 0 | 10
3 | Cc1nnc(-c2ccc3occ(-c4ccc(C(C)O)cc4)c3c2)o1 (stereo not shown) | 0 | 0 | 0 | 2 | 0 | 0 | 21 | 11 | 0 | 0 | 12 | 5 | 11 | 20 | 0 | 10 | 34 | 0 | 0 | 0
4 | COc1cc(Nc2nccc(N3CCC(NC(=O)c4cccc(NC(C)=O)c4)C3)n2)cc(OC)c1OC (stereo not shown) [GSK1379754] | 0 | 0 | 0 | 0 | 0 | 3 | 75 | 8 | 0 | 2 | 0 | 24 | 0 | 0 | 0 | 15 | 0 | 0 | 27 | 20
5 | O=C(Nc1cccc(-c2nn3ncccc3c2-c2ccnc(Nc3cccc(C(F)(F)F)c3)n2)c1)c1c(F)cccc1F [GSK299495] | 9 | 0 | 0 | 0 | 0 | 2 | 0 | 0 | 14 | 16 | 19 | 49 | 16 | 0 | 14 | 0 | 0 | 0 | 0 | 71
6 | O=C(c1ccc(-c2cc(-c3c[nH]nc3-c3ccccn3)ccn2)cc1)N1CCOCC1 [GW812171] | 6 | 0 | 0 | 0 | 14 | 28 | 0 | 12 | 14 | 0 | 15 | 0 | 0 | 17 | 0 | 10 | 0 | 20 | 0 | 0
7 | COc1cc2c(cc1OC[C@@H](O)CO)ncc1c3ccc(C#N)cc3[nH]c21 | 0 | 0 | 33 | 0 | 0 | 0 | 9 | 5 | 62 | 0 | 0 | 0 | 0 | 0 | 0 | 0 | 0 | 0 | 0 | 9
8 | Fc1ccc(-c2ncn(CCCN3CCOCC3)c2-c2ccccn2)cc1 [SB-211742] | 0 | 0 | 9 | 12 | 0 | 0 | 0 | 28 | 0 | 0 | 100 | 0 | 0 | 31 | 0 | 0 | 1 | 12 | 0 | 44
9 | c1ccc(-c2cc(-c3c[nH]nc3-c3ccccn3)ccn2)cc1 [GW576604] | 3 | 9 | 0 | 0 | 0 | 0 | 0 | 0 | 0 | 0 | 23 | 0 | 67 | 49 | 50 | 0 | 0 | 3 | 0 | 22
10 | O=c1cc(N2CCOCC2)nc2n(Cc3cccc(Cl)c3Cl)c(C3CC3)nn12 [GSK2358994] | 0 | 2 | 0 | 0 | 0 | 16 | 9 | 0 | 33 | 0 | 4 | 0 | 13 | 0 | 17 | 14 | 0 | 0 | 0 | 0
11 | NCC(NC(=O)c1cc(-c2cn[nH]c2)c(-c2ccnc3[nH]ccc23)s1)c1ccccc1.O=C(O)C(F)(F)F.O=C(O)C(F)(F)F (stereo not shown) [GSK1325775] | 0 | 52 | 66 | 14 | 5 | 14 | 29 | 99.8 | 98.7 | 95.1 | 25 | 90.3 | 0 | 45 | 55 | 84 | 93.6 | 27 | 97.8 | 72
12 | Cc1cccc(-c2nc(Nc3ccc4ncsc4c3)c3ccccc3n2)n1 [GW867588] | 9 | 14 | 0 | 12 | 19 | 16 | 14 | 7 | 27 | 0 | 14 | 5 | 98.7 | 99.8 | 66 | 0 | 0 | 17 | 0 | 0
13 | CNc1ncnc2[nH]ncc12 [SKF-18355] | 1 | 0 | 2 | 31 | 12 | 23 | 6 | 0 | 12 | 0 | 0 | 0 | 0 | 0 | 0 | 0 | 0 | 0 | 0 | 0
14 | Cl.Nc1ncnc2occ(-c3ccc(NC(=O)Nc4cc(C(F)(F)F)ccc4F)cc3)c12 [SB-707548] | 0 | 0 | 0 | 5 | 98.8 | 98 | 35 | 27 | 10 | 1 | 25 | 15 | 0 | 20 | 29 | 11 | 7 | 28 | 9 | 8
15 | c1ccc(-c2n[nH]cc2-c2ccnc3ccccc23)nc1 [GW271431] | 3 | 12 | 0 | 0 | 0 | 0 | 0 | 4 | 3 | 9 | 0 | 0 | 1 | 14 | 38 | 0 | 8 | 0 | 0 | 5
16 | CN(C(=O)c1ccc(-c2cc(-c3c[nH]nc3-c3ccccn3)ccn2)cc1)C1CCOCC1 [GW810083] | 4 | 0 | 0 | 0 | 0 | 0 | 2 | 24 | 4 | 0 | 18 | 0 | 10 | 0 | 0 | 0 | 10 | 0 | 0 | 0
17 | CN1c2ccc(NCc3ccc(F)cc3)cc2-c2c(cnn2C)S1(=O)=O | 0 | 0 | 0 | 2 | 0 | 0 | 0 | 0 | 23 | 0 | 29 | 12 | 13 | 1 | 0 | 0 | 7 | 0 | 0 | 33
18 | Cl.Oc1cccc(Nc2ccnc3cc(-c4ccncc4)ccc23)c1 [GW494601] | 63 | 0 | 0 | 30 | 0 | 0 | 25 | 0 | 7 | 0 | 22 | 0 | 25 | 29 | 17 | 0 | 1 | 21 | 0 | 34
19 | Cc1nnc(-c2ccc3ncc(-c4ccc(S(C)=O)cc4)n3c2)o1 (stereo not shown) | 3 | 0 | 0 | 0 | 11 | 12 | 0 | 14 | 0 | 0 | 0 | 0 | 0 | 13 | 0 | 0 | 0 | 0 | 19 | 2
20 | O=C(NCCCN1CCOCC1)c1cccc(Nc2nccc(Nc3ccc(Oc4ccccc4)cc3)n2)c1 [GW663929] | 0 | 16 | 0 | 0 | 0 | 4 | 17 | 0 | 4 | 0 | 12 | 0 | 13 | 25 | 17 | 0 | 5 | 20 | 17 | 21
